The values that follow come from PubChem BioAssay (NCI).

This is part of a sample that, as a whole, favours compounds with a hit. Of some 83,000 tested, about 20% had one in any assay.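 Method: cells in 96-well plates; compound added at one concentration; 48 h incubation; percent growth measured; values under 10 scored active.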 Unmarked numbers belong to inactive results. Activity calls are given as the source filed them.

This assay concerns U251 CNS. Put plainly: NCI-60 one-dose screen, 48 h (100 = growth as untreated, 0 = no growth, -100 = all killed). Conditions: 10 µM unless noted. How it is done:
Growth inhibition of the U251 human tumor cell line is measured as a screen for anti-cancer activity. Cells are grown in 96 well plates and exposed to the test compound for 48 hours. Compounds are tested at a single concentration, which is 10^-5 M for most compounds. The reported endpoint is percent growth (GI% or GIPRCNT), where numbers from 0 - 100% represent growth inhibition, and numbers from -100% - 0 represent cell death. For example, a value of 40 represents 60% growth inhibition. A value of 0 means no net growth occurred over the course of the experiment. A value of -40 indicates 40% of cells at the beginning of the experiment died by the end of the experiment. A value of -100 means all cells are dead at the end of the experiment.
NCI-60 Human Tumor Cell Lines Screen was performed using the standard one-dose NCI protocol, which is described in more detail at https://dtp.cancer.gov/discovery_development/nci-60/default.htm.
Compounds with GIPRCNT values below 10 were considered active. Activity score was based on GIPRCNT using the following formula: […]
Score is 0 for GIPRCNT values of 100 or above, 50 for GIPRCNT values of 0, and 100 for GIPRCNT values of -100.
As for `COc1ccc(-c2nc3cccc(O)c3c(=O)n2Cc2ccccc2)cc1COc1ccc(NC(C)=O)cc1`, the growth is 30% [3 µM].
Consider `O=c1[nH]c(Sc2sc3ccc(Cl)cc3c2CBr)nc(=S)[nH]1`, for which the growth is 38.7%.
For the molecule `COc1c(N2CC3CCCNC3C2)c(F)cc2c(=O)c(C(=O)N/N=C/c3ccc(N(C)C)cc3)cn(C3CC3)c12` (stereo not given), the growth is 49%.
Turning to `N#Cc1c(Nc2ccccc2)nn2c(-c3ccc([N+](=O)[O-])cc3)ccnc12`, the growth is 99.8%.
For `C=CC(=O)N1CCC=C(c2cc3c(N[C@H](C)c4ccccc4)ncnc3[nH]2)C1`, the growth was 84.2%.
Turning to `COC(=O)C1(C)CCC[C@]2(C)[C@H]3C[C@H]4C(C(C)C)=C[C@]3(CC[C@@H]12)[C@H]1[C@@H]4[C@@H](OC(=O)c2ccco2)CC[C@@H]1OC(=O)c1ccco1` (stereo not given in full), the growth was 100%.
Regarding `COc1cc(Cn2cc3c(c2)-c2onc(CN4CCCC4)c2CC3)cc(OC)c1OC`, the growth was 96.8%.
As to `Nc1cc(-c2c[nH]c3ccc(Br)cc23)nc2cc(-c3c[nH]c4ccc(Br)cc34)nn12`, the growth is -47.8% (active).
With `Nc1ncc(-c2ccc3ncnc(N4CCc5cc(F)c(Cl)cc54)c3c2)cn1`, the growth is 45%.
On to `Cc1cc(-c2ccc(Cl)cc2)n(Cc2nnc(SCC(=O)Nc3ccc(S(N)(=O)=O)cc3)n2-c2ccc([N+](=O)[O-])cc2)n1`, for which the growth was 88.4%.
Consider `C#Cc1nc(C(=O)NCCC(=O)Nc2ccc(NC(=O)c3ccc(/C=C/C(=O)c4nccn4C)cc3)cc2)cs1`, for which the growth is 3.44% (active).
For `CNc1ncc2cc(-c3ccc(-c4ncccc4F)cc3Cl)c(=O)n(CC3OCC(N)CO3)c2n1` (stereo not given), the growth was 51.8%.
In the case of `COc1ccccc1-n1cc(C#N)c(N)c1C(=O)c1ccc(C)cc1`, the growth was 79.4%.
On to `CN1CCN(Cc2ccc(NC(=O)c3cncc(C#Cc4cnn5cccnc45)c3)cc2C(F)(F)F)CC1`, for which the growth is 36.2%.
Regarding `CCC(CC)N1C(=O)/C(=c2\sc3n(c2=O)NC2C(N=3)N(CC)C(=O)N2CC)c2ccccc21` (stereo not given), the growth is 58.9%.
On to `CCC1=Cc2cc(OC)ccc2OC12C=Cc1cc(OC)ccc1O2` (stereo not given), for which the growth was 28.7%.
On to `O=C(Nc1ccc2c(ccn2Cc2ccccn2)c1)c1cnccn1`, for which the growth is 105%.
Turning to `C#Cc1nc(C(C)=O)cs1`, the growth is 102%.
The same measure for `COc1ccc(-c2nn(-c3ccc(S(C)(=O)=O)cc3)cc2/C=N/O)cc1`: 106%.
Take `C=C(C)[C@@H]1CC[C@]2(COC)CC[C@]3(C)[C@H](CC[C@@H]4[C@@]5(C)CCCNC(C)(C)[C@@H]5CC[C@]43C)[C@@H]12`: the growth was 22.2%.
Next, `NC(N)=Nc1ccc(Oc2cccc(Nc3ccc(Br)c(C(F)(F)F)c3)c2)cc1`: -78.9% (active).
Regarding `NC(=O)c1c(NC(=O)c2ccccc2C(F)(F)F)sc2c1CCC(=O)C2`, the growth was 14.3%.
Next, `COc1ccc([C@@H]2c3[nH]c4ccccc4c3C[C@H]3C(=O)N(C4CCN(CC5CCCCC5)CC4)CC(=O)N23)c(OC)c1`: 72.4%; `Nc1nc(-c2cccc([N+](=O)[O-])c2)c(N=Nc2ccc(Br)cc2)s1`: -89.3% (active).
Regarding `CCn1c2ccccc2c2cc(-n3nncc3-c3ccccc3)ccc21`, the growth was 25.1%.
Regarding `O=C1Nc2ccccc2/C1=C/c1ccc(CO)n1-c1ccc(Cl)cc1`, the growth was 56.4%.
Turning to `NC(N)=Nc1ccc(Oc2cccc(Nc3cccc(C(F)(F)F)c3)c2)cn1`, the growth was -62.7% (active).
For `O=S(=O)(NCCCNc1nccc(-c2[nH]c(-c3ccccc3)nc2-c2ccc(Cl)c(O)c2)n1)c1cccc2ccccc12`, the growth is 14.7%.
`NS(=O)(=O)c1ccc(-n2cc(CN3CCCCC3)nn2)cc1`: the growth was 104%.
Take `CCCn1cnc2c(c1=N)C(c1ccc(Cl)cc1)c1sc3c(CC)cccc3c1O2` (stereo not given): the growth was 14.3%.
For `Brc1ccccc1/C=N/Nc1nc(N/N=C/c2ccccc2Br)nc(N2CCOCC2)n1`, the growth is 96.5%.
Next, `Cc1ccc(-n2cc(/C=N/NC(=O)c3nc(N)n[nH]3)c(-c3ccc(S(C)(=O)=O)cc3)n2)cc1`: 101%.
For the molecule `C[C@H](CCC(=O)NCc1ccc(C(=O)Nc2ccccc2N)cc1)[C@H]1CC[C@H]2[C@@H]3[C@@H](O)C[C@@H]4C[C@H](O)CC[C@]4(C)[C@H]3CC[C@]12C`, the growth was 64.3%.
`CS(=O)(=O)c1ccc(-c2nn(-c3ccccc3)cc2/C=N/NC(=O)c2nc(N)n[nH]2)cc1`: the growth is 101%.
As for `O=C(O)c1ccc(-n2cc(CNc3cc(F)c(F)c(F)c3)c(-c3cccc(F)c3)n2)cc1`, the growth is 93.3%.
In the case of `CCOc1ccc(NC2=C(Cl)C(=O)c3nc(C)ccc3C2=O)cc1`, the growth was 15.6%.
With `NC(N)=Nc1ccc(Oc2cccc(NC(N)=Nc3ccc(Cl)c(C(F)(F)F)c3)c2)cc1`, the growth was 23%.
On to `N#Cc1c(-c2cccs2)cc(-c2cnccn2)nc1SCC(=O)c1ccc(F)cc1`, for which the growth is 104%.
Next, `Cc1ccc(C2=NN(C)C(=O)C3(CCCC3)C2)cc1`: 103%.
Turning to `CCC(NC(c1cc2cccc3ccc4cccc1c4c32)c1nnnn1C(C)(C)C)C1CCCCC1` (stereo not given), the growth was 53.8%.
